In PubChem BioAssay (NCI) one finds growth data, which are given here for eight compounds.

Compounds without any hit were thinned out: in the full panel of roughly 83,000, 20% have a hit.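 Treatment: one concentration, 48 hours, 96-well format. Scoring: percent growth, with anything below 10 considered active.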 Values without a mark were called inactive. The source made the active and inactive calls.

Test systems include SK-MEL-2 melanoma; EKVX NSCLC; SN12C renal; UO-31 renal; TK-10 renal; ACHN renal; CAKI-1 renal; A498 renal; CCRF-CEM leukemia; MOLT-4 leukemia; SR leukemia; OVCAR-8 ovarian; OVCAR-5 ovarian; OVCAR-4 ovarian; SK-OV-3 ovarian; IGROV1 ovarian; OVCAR-3 ovarian; HS 578T breast; NCI/ADR-RES ovarian.
Common to all, as to experiment: NCI-60 one-dose screen, 48 h (100 = growth as untreated, 0 = no growth, -100 = all killed)
Common to all, as to details: 10 µM unless noted

For `NC1=NC(c2cccc(Br)c2)c2sc3ccc(Cl)cc3c2N1` (configuration not stated), the growth in the experiment on SK-MEL-2 melanoma is 108%; in the experiment with EKVX NSCLC it was 85.5%; with SN12C renal it was 93.5%; in the experiment on UO-31 renal, 62.8%; with TK-10 renal, 123%; in the experiment on ACHN renal, 92.9%. For the same compound, the growth in the experiment on CAKI-1 renal is 79.5%; in the experiment on A498 renal it was 104%; in the experiment with CCRF-CEM leukemia, 121%; in the experiment with MOLT-4 leukemia, 92.2%; in the experiment on SR leukemia, 77.6%; in the experiment with OVCAR-8 ovarian, 102%. Further, the growth is 103% in the experiment on OVCAR-5 ovarian; 93.5% with OVCAR-4 ovarian; 92.1% with SK-OV-3 ovarian; 77% with IGROV1 ovarian; 99.2% with OVCAR-3 ovarian; 104% with HS 578T breast. For the same compound, the growth in the experiment on NCI/ADR-RES ovarian is 103%.
Consider `O=c1c2cc(F)ccc2sc2c(N3CCNCC3)nc3ccc(F)cc3c12`, for which the growth in the experiment with SK-MEL-2 melanoma is 90.5%; in the experiment with EKVX NSCLC, 66.4%; in the experiment on SN12C renal, 54.2%; in the experiment on UO-31 renal, 31.8%; in the experiment on TK-10 renal it was 26.6%; in the experiment on ACHN renal it was -41.6% (active). For the same compound, the growth was -96.9% (active) with CAKI-1 renal; 45.5% in the experiment on A498 renal; -12.1% (active) with CCRF-CEM leukemia; -36.5% (active) with MOLT-4 leukemia; -46.3% (active) with SR leukemia; 3.1% (active) with OVCAR-8 ovarian. For the same compound, the growth is 60.3% with OVCAR-5 ovarian; -63.8% (active) with OVCAR-4 ovarian; 84% with SK-OV-3 ovarian; 36.3% with IGROV1 ovarian; -84.1% (active) with OVCAR-3 ovarian; 46.6% in the experiment on HS 578T breast. Further, the growth with NCI/ADR-RES ovarian is 4.72% (active).
For the compound `N#Cc1cccc(NC(=O)c2cc(-c3ccc(F)cc3F)ccc2O)c1`, the growth is -6.68% (active) with SK-MEL-2 melanoma; 89.4% in the experiment with EKVX NSCLC; 4.26% (active) in the experiment with SN12C renal; -11.4% (active) in the experiment with UO-31 renal; 21.9% in the experiment on TK-10 renal; 7.33% (active) in the experiment with ACHN renal. Further, the growth with CAKI-1 renal was 3.62% (active); in the experiment on A498 renal, -33.2% (active); with CCRF-CEM leukemia, 27.4%; in the experiment on MOLT-4 leukemia it was 11.8%; in the experiment with SR leukemia it was 12.8%; in the experiment with OVCAR-8 ovarian it was 16.8%. Moreover, the growth in the experiment with OVCAR-5 ovarian is 36.8%; with OVCAR-4 ovarian, 22.1%; in the experiment with SK-OV-3 ovarian, 6.59% (active); in the experiment with IGROV1 ovarian it was 29%; with OVCAR-3 ovarian, 1.29% (active); with HS 578T breast, 16%. Also, the growth with NCI/ADR-RES ovarian was 4.93% (active).
`COc1ccc2sc3c(NCCCN(C)C)nc4ccccc4c3c(=O)c2c1`: the growth in the experiment on SK-MEL-2 melanoma is 95.9%; in the experiment with EKVX NSCLC, 70%; with SN12C renal, 72.3%; in the experiment on UO-31 renal, 48.4%; in the experiment on TK-10 renal, 78%; with ACHN renal, 69.9%. Moreover, the growth in the experiment on CAKI-1 renal was 63%; in the experiment with A498 renal it was 17.4%; with CCRF-CEM leukemia, 4.23% (active); with MOLT-4 leukemia, -16.2% (active); in the experiment with SR leukemia it was -39.2% (active); in the experiment on OVCAR-8 ovarian it was 61.9%. In addition, the growth in the experiment on OVCAR-5 ovarian is 89.8%; with OVCAR-4 ovarian, -9.97% (active); in the experiment on SK-OV-3 ovarian, 74.9%; with IGROV1 ovarian it was 54.2%; in the experiment on OVCAR-3 ovarian, -18.5% (active); with HS 578T breast, 73%. For the same compound, the growth in the experiment with NCI/ADR-RES ovarian is 55.7%.
`COc1c(N2CC3CCCN(C(C)=O)C3C2)c(F)cc2c(=O)c(C(=O)N[C@H]3C(O)[C@@H](O)C(CO)O[C@H]3O)cn(C3CC3)c12` (some centres not stated): the growth is 111% in the experiment with SK-MEL-2 melanoma; 103% in the experiment on EKVX NSCLC; 98.9% in the experiment on SN12C renal; 92.2% with UO-31 renal; 105% in the experiment on TK-10 renal; 105% in the experiment with ACHN renal. Further, the growth with CAKI-1 renal was 101%; with A498 renal, 103%; with CCRF-CEM leukemia, 105%; with MOLT-4 leukemia, 116%; with SR leukemia, 108%; in the experiment with OVCAR-8 ovarian, 107%. Moreover, the growth is 104% in the experiment with OVCAR-5 ovarian; 110% in the experiment on OVCAR-4 ovarian; 115% in the experiment with SK-OV-3 ovarian; 114% in the experiment with IGROV1 ovarian; 109% in the experiment on OVCAR-3 ovarian; 105% in the experiment with HS 578T breast. Besides, the growth in the experiment with NCI/ADR-RES ovarian is 110%.
Regarding `CC([C@H]1CCC2C3CCC4C[C@@H](NC=O)CC[C@]4(C)C3CC[C@@]21C)N(C)C` (some centres not stated), the growth is -7.03% (active) in the experiment on SK-MEL-2 melanoma; 29% in the experiment on EKVX NSCLC; 19.9% in the experiment with SN12C renal; 0.264% (active) in the experiment on UO-31 renal; 49.1% in the experiment with TK-10 renal; 6.15% (active) with ACHN renal. Further, the growth in the experiment on CAKI-1 renal was -10.1% (active); in the experiment on A498 renal, 29.1%; with CCRF-CEM leukemia, -21.6% (active); in the experiment on MOLT-4 leukemia, -49.9% (active); with SR leukemia, -38.7% (active); in the experiment with OVCAR-8 ovarian it was 41.1%. Also, the growth in the experiment with OVCAR-5 ovarian was 67.8%; with OVCAR-4 ovarian it was -18.6% (active); with SK-OV-3 ovarian, 42.5%; with IGROV1 ovarian, 25.6%; with OVCAR-3 ovarian it was -34.3% (active); in the experiment on HS 578T breast, -2.92% (active). For the same compound, the growth with NCI/ADR-RES ovarian was 27.1%.
In the case of `CN1CCN(CC(=O)N2c3cccc4cccc(c34)N(C(=O)CN3CCN(C)CC3)C2c2cn(-c3ccccc3)nc2-c2cccc([N+](=O)[O-])c2)CC1`, the growth in the experiment with SK-MEL-2 melanoma was -47.6% (active); in the experiment on EKVX NSCLC, 17.8%; in the experiment on SN12C renal, -21.5% (active); with UO-31 renal, 26.2%; in the experiment on TK-10 renal, -19.4% (active); in the experiment on ACHN renal, -31.1% (active). Further, the growth in the experiment on CAKI-1 renal is 14.4%; in the experiment with A498 renal, 44.6%; with CCRF-CEM leukemia, -32% (active); in the experiment with MOLT-4 leukemia, -11.6% (active); in the experiment on SR leukemia it was -17.2% (active); in the experiment with OVCAR-8 ovarian, -8.45% (active). Further, the growth is 20.5% with OVCAR-5 ovarian; -21.8% (active) in the experiment on OVCAR-4 ovarian; -14.4% (active) with SK-OV-3 ovarian; 4.75% (active) in the experiment with IGROV1 ovarian; -57.6% (active) in the experiment on OVCAR-3 ovarian; 28.6% in the experiment with HS 578T breast. The growth in the experiment on NCI/ADR-RES ovarian was 72.4%.
On to `COc1cccc(-c2nc(-c3ccc(NC(=O)c4ccccc4)cc3)[nH]c2-c2ccnc(Br)c2)c1`, for which the growth in the experiment with SK-MEL-2 melanoma is 29.4%; in the experiment on EKVX NSCLC, 24.4%; with SN12C renal, 53.8%; in the experiment on UO-31 renal, 3.81% (active); in the experiment on TK-10 renal, 59.5%; in the experiment with ACHN renal, 24.8%. Also, the growth in the experiment on CAKI-1 renal is 20.4%; in the experiment on A498 renal, -28.3% (active); in the experiment with CCRF-CEM leukemia it was 21.4%; in the experiment on MOLT-4 leukemia it was 15.1%; with SR leukemia it was -2.71% (active); in the experiment on OVCAR-8 ovarian, 34%. In addition, the growth in the experiment with OVCAR-5 ovarian was 47.9%; in the experiment with OVCAR-4 ovarian, 38.4%; in the experiment with SK-OV-3 ovarian, 6.72% (active); with IGROV1 ovarian it was 55.1%; in the experiment with OVCAR-3 ovarian, 40%; in the experiment on HS 578T breast, -25.8% (active). In the experiment on NCI/ADR-RES ovarian, the growth is 35.5%.
